From PubChem BioAssay (NCATS)
Records with an inconclusive call do not appear. The source made the active and inactive calls. Calls follow the shape of the dose curve; as a rule, active = well fitted inhibition curve with a large enough effect; inconclusive = small, poorly fitted or top-dose-only effect; inactive = flat fitted curve, though single readings scatter.

Legend:
Test in all cases: qHTS profiling for inhibitors of Plasmodium falciparum proliferation (AID 504749); also: nearly all actives have a fitted effect of over 60% in size
Conditions in all cases: P. falciparum in erythrocytes, SYBR Green DNA, 72 h; series mostly up to 28.7 µM
CP217 = tested on: CP217
Procedure, shortened: (§1)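 P. falciparum-infected erythrocytes (0.3% parasitemia, 2.5% hematocrit final) were exposed to compounds for 72 h at 37 C in 5% CO2, then lysed with SYBR Green buffer overnight at room temperature; parasite DNA fluorescence was normalized to artemisinin and DMSO controls.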

CP238 = tested on: CP238
Procedure, shortened: as §1

CP247 = tested on: CP247
Procedure, shortened: as §1

CP250 = tested on: CP250
Procedure, shortened: as §1

CP252 = tested on: CP252
Procedure, shortened: as §1

CP256 = tested on: CP256
Procedure, shortened: as §1

CP260 = tested on: CP260
Procedure, shortened: as §1

CP262 = tested on: CP262
Procedure, shortened: as §1

CP215 = tested on: CP215
Procedure, shortened: as §1

CP237 = tested on: CP237
Procedure, shortened: as §1

Measured: Potency

CC(Cc1ccc(O)c(O)c1)C(C)Cc1ccc(O)c(O)c1 (configuration not stated)
not listed: CP215 | CP237
inactive: all other assays above

C=C1C(=CC=C2CCC[C@@]3(C)[C@@H]2CC[C@H]3[C@H](C)CCCC(C)C)C[C@@H](O)C[C@@H]1O
inactive: CP215 | CP262

CN1C(=O)CN2CCc3ccccc3C2c2cc(Cl)ccc21 (configuration not stated)
not listed: CP217 | CP260 | CP237
inactive: all other assays above

CCCCC(C)(O)C/C=C/[C@H]1[C@H](O)CC(=O)[C@@H]1CCCCCCC(=O)OC (some centres not stated)
not listed: CP215
inactive: all other assays above

O=C(O)CN(CCN(CC(=O)O)CC(=O)O)CC(=O)O
not listed: CP215
inactive: all other assays above

COC(=O)[C@H]1[C@H]2CC3c4[nH]c5ccccc5c4CCN3C[C@@H]2CC[C@@H]1O (some centres not stated)
not listed: CP262 | CP215
inactive: all other assays above

O=S(=O)(O)c1ccc2c(N=Nc3ccc(S(=O)(=O)O)c4ccccc34)c(O)c(S(=O)(=O)O)cc2c1
not listed: CP215
inactive: all other assays above
